Screening data deposited in PubChem BioAssay by several laboratories.
NALP1 inh: NALP1 inhibition; S. cerevisiae NALP1/ASC/caspase-1 growth, X-gal OD620, 72 h; 280,000 tested, 0.61% active; AID 2071; inhibition, % at 10 µM; in the data active = inhibition mostly above about 24%, no sharp cut-off; inactive = mostly below about 32%
dFosB act-1: enhances mouse delta FosB homodimer DNA binding. 340,000 tested, 0.99% active. activation, % at 25 µM. purified delta FosB, TAMRA-CDK5 oligo fluorescence polarization; percent of positive-control signal above neutral wells. P13346;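 active = mean activation above about 17%, with every replicate also reaching it, limit read from the data, passing the limit was not always enough; inconclusive = only one of the two conditions met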
CR mimetic SO: caloric restriction mimetics inhibiting age-related superoxide in yeast | S. cerevisiae aged cells, superoxide DHE fluorescence; hits give low values | superoxide response (% of plate mean), % at 10 µM | 330,000 tested, 0.18% active;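 active = superoxide response under a set limit, about three screen SD below normal, cut at about 65% in these data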;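 note: yeast aged for seven days with compound at 30 °C before DHE staining; 100% = average MFI of all compound-treated wells on the plate with controls excluded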
GRIN3A LBD mod: modulates the human NR3A ligand-binding domain; NR3A LBD differential scanning fluorimetry, Tm shift; 0% = protein alone, 100% = glycine-bound protein; Tm shift relative to glycine control, % at 25 µM; 340,000 tested, 2.5% active; AID 1259313;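 active = melting temperature shift of at least 10% of the positive control shift, at one fixed dose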
UBC13 polyUb: inhibitors of human UBC13 polyubiquitin chain formation | TR-FRET | inhibition, % at 20 µM | 330,000 tested, 0.47% active; in the data active = inhibition above about 45%, passing the limit was not always enough; inconclusive = no clear call, values can overlap the other calls
Target sequence (P61088 whole entry, looked up): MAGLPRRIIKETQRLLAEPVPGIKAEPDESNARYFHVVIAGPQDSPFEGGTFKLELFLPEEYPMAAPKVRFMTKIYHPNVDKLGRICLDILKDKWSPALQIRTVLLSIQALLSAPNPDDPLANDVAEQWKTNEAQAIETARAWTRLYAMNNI
dFosB act-2: enhances mouse delta FosB homodimer binding to DNA. shares compounds with dFosB act-1. activation, % at 24.9 µM. 2,400 tested, under 10 active. purified delta FosB, TAMRA-CDK5 oligo fluorescence polarization; normalised: neutral wells 0, positive control 100;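 active = highest replicate activation at or above 34% and every replicate reaching that threshold; inconclusive = meets only one of the two criteria; inactive = meets neither criterion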;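 note: higher polarization means more probe DNA bound by delta FosB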
* = called active by the depositor; ? = inconclusive; . = no result given. An excerpt weighted towards active compounds, which were near 4.3% of everything screened.

SMILES | NALP1 inh | dFosB act-1 | CR mimetic SO | GRIN3A LBD mod | UBC13 polyUb | dFosB act-2
Nc1cc2c(cc1Cl)-c1ccccc1C2 | . | 6.1 | . | 3.3 | . | .
COc1ccc(Cl)cc1NC(=O)NCc1ccc2c(c1)OCO2 | 16.7 | 62.0* | 96.9 | -3.4 | 4.1 | 5.0
O=C(O)c1cccc(-c2ccc(/C=c3/sc4nc5ccccc5n4c3=O)o2)c1 | 2.0 | -15.5 | 105.8 | 4.1 | -31.5 | .
COc1ccc(/C=C/C(=O)OCC(=O)Nc2ccc3c(c2)OCO3)cc1 | . | 28.1* | 85.5 | 1.8 | 4.7 | -9.0
O=C(c1ccc2c(c1)OCCO2)N1CCN(c2ncc(C(F)(F)F)cc2Cl)CC1 | . | -16.5 | 99.6 | -2.1 | -6.8 | .
CC(=O)Nc1ccc(NC(=O)CNC(=O)c2sc3ccccc3c2Cl)cc1 | . | 42.1* | 99.5 | -4.6 | -1.8 | 1.4
CN(C(=O)c1cccc(NC(=O)Cc2ccc(NC(=O)C3CCCN(C(=O)C4CC4)C3)cc2)c1)C1CCC1 (configuration not stated) | . | -5.6 | . | -1.1 | . | .
O=C1Cc2c([nH]c3ccc([N+](=O)[O-])cc23)-c2ccccc2N1 | . | 30.6* | . | -6.3 | . | 2.8
Cc1cc(NC(=O)CSc2nc(N)c(NC(=O)c3ccc(F)c(F)c3)c(=O)[nH]2)no1 | 2.5 | 56.7* | 102.5 | 1.6 | 0.9 | 5.1
O=C(CNC(=O)c1ccc2ccccc2c1)OCC(=O)N1CCN(S(=O)(=O)c2ccc3ccccc3c2)CC1 | 30.8 | 21.8* | 99.5 | 9.2 | 5.7 | -9.1
Cc1csc(NC(=O)c2cc3c(C)nn(Cc4ccccc4Cl)c3s2)n1 | 23.0 | 45.7* | 106.8 | -1.4 | 0.4 | 6.6
O=C(Nc1ncccc1O)c1c(O)c2ccccc2[nH]c1=O | -0.3 | 1.6 | 76.8 | 1.7 | 13.4 | .
Cc1cccc(CCNC(=O)C2CCCN(S(=O)(=O)c3cccc4nsnc34)C2)c1 (configuration not stated) | 30.0 | -3.7 | 93.2 | 0.1 | 0.6 | .
Nc1ccc(S(=O)(=O)Nc2nccc(/C=C/c3ccc(Cl)cc3Cl)n2)cc1 | 7.4 | 39.7* | 111.5 | 8.4 | 10.8 | -4.2
NS(=O)(=O)c1cccc(NC(=O)c2ccccc2NS(=O)(=O)c2ccc(F)cc2)c1 | 4.5 | -9.7 | 100.2 | 4.7 | 9.6 | .
Cc1nn(C)c(C(=O)N/N=C/c2ccncc2)c1Cl | 9.9 | -4.3 | 94.5 | -1.6 | -14.3 | .
CNc1c(NS(=O)(=O)c2ccc3c(c2)CCCC3)c(=O)oc2ccccc12 | 13.7 | 36.5* | 110.0 | -0.6 | 0.1 | -3.4
